Screens (PubChem)
EZH2 inh = EZH2/PRC2 methyltransferase inhibitors, primary screen, biochemical, DELFIA time-resolved fluorescence, single point; PRC2 H3K27 methylation, DELFIA TRF, 1 h; inhibition, % at 12.5 µM; 57,000 compounds, 0.35% hits;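 active = mean inhibition of replicates at least 50% and every single replicate also reaching 50%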;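 note: dimethyl H3K27 on biotinylated H3 21-44 peptide detected by antibody; plate controls were median neutral control wells for no effect and median positive control wells for full effect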
Target sequence (Q15910 whole entry, looked up): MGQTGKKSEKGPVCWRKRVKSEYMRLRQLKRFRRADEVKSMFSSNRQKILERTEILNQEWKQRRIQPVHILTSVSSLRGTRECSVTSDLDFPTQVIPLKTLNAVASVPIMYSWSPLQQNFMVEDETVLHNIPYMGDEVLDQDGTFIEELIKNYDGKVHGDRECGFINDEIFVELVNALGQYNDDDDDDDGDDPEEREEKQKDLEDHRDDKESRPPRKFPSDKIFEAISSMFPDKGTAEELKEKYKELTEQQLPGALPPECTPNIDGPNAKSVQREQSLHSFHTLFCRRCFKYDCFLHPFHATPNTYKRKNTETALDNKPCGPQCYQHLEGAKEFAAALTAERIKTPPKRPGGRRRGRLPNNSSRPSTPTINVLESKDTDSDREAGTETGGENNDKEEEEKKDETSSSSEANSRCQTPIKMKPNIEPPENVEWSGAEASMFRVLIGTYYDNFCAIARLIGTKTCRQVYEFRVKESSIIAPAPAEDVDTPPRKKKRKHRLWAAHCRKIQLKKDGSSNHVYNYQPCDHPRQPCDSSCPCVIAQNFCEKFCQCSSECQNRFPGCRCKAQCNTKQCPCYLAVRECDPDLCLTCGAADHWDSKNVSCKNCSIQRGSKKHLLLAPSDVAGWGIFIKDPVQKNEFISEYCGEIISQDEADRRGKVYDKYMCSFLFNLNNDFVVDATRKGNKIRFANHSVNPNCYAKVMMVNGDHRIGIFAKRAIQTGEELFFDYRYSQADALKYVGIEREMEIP
Numbers without * were called inactive. Shown is part of a subset that was picked to be rich in hits.

For O=C(NO)c1ccc(C(=O)N/N=C/c2ccc(O)c(O)c2O)cc1 the results were EZH2 inh 89*.
`C[C@H]1CN([C@@H](C)CO)S(=O)(=O)c2ccc(C3=CCCCC3)cc2O[C@H]1CN(C)Cc1cccc(C(=O)O)c1` gave EZH2 inh 17.
Screening Cc1cc(-c2ccccc2)nc(SCC(=O)Nc2sc3c(c2C#N)CCCC3)n1 returned EZH2 inh -2.
For O=C1O[C@H](c2ccccc2)[C@H](c2ccccc2)N2[C@H]1[C@@H](C(=O)N1CCCCCCC1)[C@]1(C(=O)Nc3ccc(C#CC4=CCCCC4)cc31)[C@H]2c1ccc(OCCO)cc1 the results were EZH2 inh -27.
`C[C@H]1CN([C@@H](C)CO)C(=O)c2cc(NS(=O)(=O)c3cccs3)ccc2O[C@@H]1CN(C)Cc1ccc(-c2ccccc2)cc1` gave EZH2 inh 72*.
For CCCCCCCNS(=O)(=O)c1cccc2c(Cl)cccc12 the results were EZH2 inh 41.
For C[C@@H]1CN([C@@H](C)CO)C(=O)c2cc(NS(=O)(=O)c3cccs3)ccc2O[C@H]1CN(C)Cc1ccc(-c2ccccc2)cc1 the results were EZH2 inh 60*.
Screening CC(C)C#Cc1cnc2c(c1)C(=O)N([C@@H](C)CO)C[C@H](C)[C@H](CN(C)Cc1cncnc1)O2 returned EZH2 inh 4.
Screening COc1ccc(NC(=O)CCN2C(=O)c3ccccc3C2=O)cc1Cl returned EZH2 inh -10.
`Cc1c(CCC(=O)O)c(=O)oc2c(C)c(OCc3c(F)cccc3Cl)ccc12` gave EZH2 inh 18.
O=C(CCCCC(=O)N/N=C/c1cccnc1)NO was read as EZH2 inh -27.
For O=C(CCCCC(=O)N/N=C/c1ccc(-c2ccccc2)c(F)c1)NO the results were EZH2 inh -12.
`O=C(NO)c1ccc(C(=O)N/N=C/c2ccc(O)cc2)cc1` gave EZH2 inh 4.
Screening CN(C(=S)SCc1ccccc1)c1ccccc1 returned EZH2 inh 66*.
Screening Cc1cc(NC(=O)CN(c2ccc(Cl)cc2)S(C)(=O)=O)ccc1Br returned EZH2 inh -3.
O=C(CSc1nnc(-c2ccc(Br)cc2)o1)Nc1ccc(Cl)c(Cl)c1 was read as EZH2 inh -5.
`COC(=O)c1ccc(NC(=O)CCC(=O)c2ccc(C)cc2C)cc1` gave EZH2 inh 10.
O=C(O)COc1ccc(Cl)cc1CO was read as EZH2 inh -5.
`CC(C)=CCN[C@H](CO)c1ccccc1` gave EZH2 inh 2.
CC(=O)N(C)C[C@H]1Oc2ncc(C#Cc3ccccc3F)cc2C(=O)N([C@@H](C)CO)C[C@H]1C was read as EZH2 inh -7.
Screening COc1ccc(-c2coc3c(OC)c(OC)cc(OC)c3c2=O)cc1 returned EZH2 inh 7.
`CO[C@H](CN(C)C(=O)c1cnccn1)[C@@H](C)CN([C@H](C)CO)S(=O)(=O)c1ccc(Cl)cc1` gave EZH2 inh 3.
O=C(CSc1oc(-c2ccccc2)nc1S(=O)(=O)c1ccccc1)Nc1ccc(F)cc1 was read as EZH2 inh 20.
`CCC(=O)N[C@@H]1CC[C@@H](CC(=O)OC)O[C@H]1CO` gave EZH2 inh -2.
Screening CC1CCC2(C)C(CC(O)C(O)C2(O)CO)C1(C)CCc1ccoc1 (stereo not drawn) returned EZH2 inh -9.
Screening O=S(=O)(NC1CCN(Cc2cccc(OCCO)c2)CC1)c1ccc(Cl)cc1 returned EZH2 inh -1.
Screening O=[N+]([O-])c1cccc(S(=O)(=O)NCCOc2cccc3cccnc23)c1 returned EZH2 inh -5.
`C[C@H](CO)N1C[C@H](C)[C@H](CN(C)Cc2cccc(F)c2)Oc2cc(C#CC3CC3)ccc2S1(=O)=O` gave EZH2 inh 84*.
Screening CNC[C@H]1OCCCC[C@@H](C)Oc2ccc(NC(=O)Nc3ccccc3)cc2C(=O)N([C@@H](C)CO)C[C@@H]1C returned EZH2 inh -4.
